Screening results: PubChem BioAssay, Center for Chemical Genomics, University of Michigan
Shown is part of a subset that was picked to be rich in hits.
Dicer processing = inhibitors of Dicer pre-microRNA processing, primary screen, biochemical, cat-ELCCA, chemiluminescence. Endoribonuclease Dicer (Homo sapiens), Q9UPY3. cat-ELCCA pre-miR-21 Dicer processing; active compounds read high. z-score at 25 µM. hit rate 6% among 47,000; in the data active = z-score above about 3, passing the limit was not always enough;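 note: higher signal means more uncleaved substrate so more Dicer inhibition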
Hits are given with their value; – = inactive; ! = not confirmed by another sample.

SMILES	Dicer processing
c1ccc(Cc2nc3c4c5c(sc4ncn3n2)CCCCC5)cc1	–
Cc1cc(S(=O)(=O)Oc2ccc(CC#N)cc2)c(C)cc1Cl	–
Cc1cc(SCC2=NNC(=O)C2)c(C)cc1Cl	–
CN(C)c1ccc(C(=O)c2ccccc2C(=O)O)c(O)c1	3.2
CCOC(=O)c1cnc(Nc2nc(C)c3ccc(C)cc3n2)nc1C	–
CN(CCCN1c2ccccc2CCc2ccccc21)CC(=O)c1ccc(Cl)cc1	–
c1cc(-c2nc3ccccc3o2)cc(-c2nc3ccccc3o2)c1	–
N#CC1=C(SCc2ccccc2)SC(c2ccccc2O)NC1=O (stereo not given)	–
COC(=O)COc1ccc2c(=O)c(Oc3cc(C)cc(C)c3)c(C(F)(F)F)oc2c1	–
Cc1ccc(S(=O)(=O)c2c(C)cc(C)cc2C)cc1	–
O=[N+]([O-])c1cc(Br)cnc1Sc1n[nH]c(-c2ccccc2)n1	–
O=S1(=O)CC(Sc2ccccc2)c2ccccc21 (stereo not given)	–
Cn1c(=O)c2cc3cc(F)ccc3nc2n(C)c1=O	–
CCCCN1C(=O)C2(/C(=C(/O)c3ccc(Cl)cc3)C(=O)C(=O)N2CCCOC)c2ccccc21 (stereo not given)	–
Cc1ccc(S(=O)(=O)C(CC(=O)c2ccc(F)cc2)c2ccco2)cc1 (stereo not given)	3.2
Clc1cccc(CN2CCN(C3CCCCC3)CC2)c1	–
O=C1CC(c2ccccc2)CC2=C1C(c1cccc(O)c1)Nc1ccccc1N2 (stereo not given)	–
Cc1cc(C)c2c(=O)c(/C=C3/SC(=S)N(c4ccc(F)cc4)C3=O)coc2c1	5.5
CC(C)NC(=O)c1sc2ccccc2c1Cl	–
C=CCOc1ccc(C2C(C(=O)c3cccs3)=C(O)C(=O)N2Cc2cccnc2)cc1 (stereo not given)	–
CC1=CC(=O)C(CCCCCC2=CC(=O)C(C)=CC2=O)=CC1=O	–
O=C1c2oc3ccc(F)cc3c(=O)c2C(c2ccc(O)cc2)N1Cc1ccccc1 (stereo not given)	–
O=C(O)C1=C(C(=O)Nc2ccccc2)SCCS1	–
CCOC(=O)Cn1c(-c2cccnc2)nc(-c2ccccc2)c1-c1ccccc1	–
NC1=Nc2cccc3cccc(c23)N1	25.8
SMILES	Dicer processing
CCOc1cccc(C2Nc3c(C)cc(C)cc3-c3cc(C)nn32)c1O (stereo not given)	–
COc1ccc(/C=C(\C#N)c2ccc([N+](=O)[O-])cc2)cc1[N+](=O)[O-]	3.5
CCOC(=O)c1c(C)n(C)c2ccc(O)cc12	–
CC1CC(=O)c2cnc3[nH]n(-c4ccccc4)c(=O)c3c2C1 (stereo not given)	–
Cc1onc(-c2ccccc2)c1NC(=O)N(C)C1CCCCC1	–
C#Cc1cccc(NC(=O)CC(C)S(=O)(=O)c2ccc(Cl)cc2)c1 (stereo not given)	–
CCCCn1c(C2CC(=O)N(c3ccccc3)C2)nc2ccccc21 (stereo not given)	–
CC(=O)Nc1c(C)cc(Cl)cc1Cl	–
CN1CCN(CCCN2c3ccccc3Sc3ccc(S(=O)(=O)N(C)C)cc32)CC1	5.97
O=C(c1nn2c(C(F)(F)F)cc(-c3ccc(F)cc3)nc2c1Cl)N1CCOCC1	4.19
O=C(c1nn2c(C(F)(F)F)cc(-c3ccccc3)nc2c1Cl)N1CCOCC1	–
CCOC(=O)c1c(Nc2ccccc2OC)sc(C(=O)c2ccccc2)c1N	–
C/C(=N\OC(=O)c1ccc(C(C)(C)C)cc1)c1ccc(F)c(F)c1	–
CCn1c[n+](CC(O)COc2ccc(OC)cc2)c2ccccc21 (stereo not given)	–
Cc1ccc(C(O)c2cccnc2)o1 (stereo not given)	–
CCOC(=O)C1=C(C)NC2=C(C(=O)CC(c3ccc(Cl)cc3)C2)C1c1ccc(N(C)C)cc1 (stereo not given)	–
c1ccc(-c2nc3ccccc3s2)cc1	–
CNCCCN1c2ccccc2CCc2ccccc21	5.6!
O=C(Nc1cccnc1)c1cc2n(n1)C(C(F)(F)F)CC(c1ccco1)N2 (stereo not given)	–
CCOC(=O)CNC(=O)c1cc(OC)c(OC)c(OC)c1	–
C=CCOc1ccc(/C(O)=C2/C(=O)C(=O)N(CC3CCCO3)C23C(=O)N(C)c2ccccc23)cc1C (stereo not given)	5.15
CC(C)c1ccc(C2C(C(=O)c3cccs3)=C(O)C(=O)N2CCN2CCOCC2)cc1 (stereo not given)	–
COc1ccc(C2/C(=C(/O)c3ccc(Cl)cc3)C(=O)C(=O)N2CC(C)C)cc1OC (stereo not given)	–
CCOC(=O)NC(Nc1ccccc1)(C(=O)OCC)C(F)(F)F (stereo not given)	–
O=C(NNC(=S)NCc1ccccc1)c1ccccc1	–
SMILES	Dicer processing
CSc1sc(-c2ccnc(SCc3c(Cl)cccc3Cl)n2)c2c1C(=O)CCC2	3.53
c1ccc(-c2nnc3sc(-c4ccco4)nn23)cc1	3
C=CCN(c1ccccc1C1=N/C(=C\c2ccc(C)cc2)C(=O)O1)S(=O)(=O)c1ccc(Cl)cc1	–
Cc1ccc(S(C)(=O)=NC(=O)CSc2ccc(C(F)(F)F)cn2)cc1 (stereo not given)	–
Cc1ccc2nc(/C=C/c3ccco3)oc(=O)c2c1	11
Cc1cc(C)n(NC(=S)NC2CCCCCC2)c(=O)c1C#N	–
Cc1oc2cc(O)ccc2c(=O)c1Oc1ccc(Cl)cc1	–
Cc1ccc(C2CC(=O)C=C(NC3Cc4ccccc4C3)C2)cc1 (stereo not given)	–
O=C(C1COc2ccccc2O1)N1CCCC1 (stereo not given)	–
Nc1ncn(C(=O)c2ccccc2)n1	4.5
O=C(O)CCCNc1n[nH]c(=O)[nH]c1=O	–
O=C(N/N=C/c1ccc(C(F)(F)F)cc1)Nc1ccc(C(F)(F)F)cc1Cl	–
CCOC(=O)c1c(NC(=O)Oc2ccccc2)sc2c1CCC2	–
Cc1ccn2cc(-c3cccc(S(=O)(=O)N4CCCC(C)C4)c3)nc2c1 (stereo not given)	–
COc1ccc(C(=O)/C=C/Oc2ccc(Cl)cc2)cc1	4.4
CCOC(=O)c1c(NC(=O)COc2ccc(Br)c(C)c2)sc2c1CCC2	–
CCOC(=O)c1sc(=S)n(-c2ccc(OC)cc2)c1N	–
Cc1ccc2nc(-c3cc4ccccc4o3)oc(=O)c2c1	–
O=c1[nH]cnc2c1cnn2-c1ccccc1	3.6
CCCOc1ccc(C2c3c(oc4ccccc4c3=O)C(=O)N2c2ccccn2)cc1OCC (stereo not given)	4.4
Cc1cc(C)cc(NC(=O)Nc2nnc(C3CC3)s2)c1	–
CC1(C(=O)O)C2C=CC3(CN(Cc4ccccc4)C(=O)C31)O2 (stereo not given)	–
CCOc1ccc(S(=O)(=O)Nc2cnc3ccccc3c2)cc1	–
Cc1ccc(C)n1-c1sc2c(c1C(=O)NNC(=O)c1ccc(Cl)cc1)CCCC2	–
COc1ccc(-c2noc(COc3ccc(Cl)cc3)n2)cc1	–
Cc1ccccc1C1CC(=O)c2cnc3c(-c4ccccc4)c(C)nn3c2C1 (stereo not given)	–
O=C1c2ccccc2S(=O)(=O)N1CCCCCN1C(=O)c2ccccc2S1(=O)=O	–
Nc1c(-c2n[nH]c(=S)n2Cc2ccccc2)oc2nc(-c3ccc(Cl)cc3)cc(-c3ccccc3)c12	–
C/C(=N\Nc1c(Cl)cc(Cl)cc1Cl)c1cc(F)ccc1O	–
